Reference: PubChem BioAssay AID750 (Sanford-Burnham Center for Chemical Genomics, 2007)
The campaign covered roughly 86,000 compounds. About 140 (0.16%) were called active.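 The calls were made as follows: active = activation factor of at least 2 for MT1-MMP transcription at 10 µM; inactive = the rest.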 Only a selection was taken, and actives are over-represented in it overall.

Assay: MT1-MMP promoter reporter activation – cell-based, luciferase luminescence, primary screen (AID 750)
Conditions: HT1080 MT1-MMP promoter luciferase reporter, overnight, at 10 µM, hits give high values

Activation factor, inactive:
CC(C)NC(=O)CSc1nnc(COc2ccccc2Cl)o1 1.1
Cc1cc(C)n(-c2c(F)c(F)c(COC(=O)c3ccccc3)c(F)c2F)n1 1.1
CN(Cc1nc2ccccc2c(=O)[nH]1)Cc1cc(=O)oc2ccc3ccccc3c12 1
CCOc1ccc(NC(=O)CCS(=O)(=O)c2ccc3c(c2)CCCN3C(=O)CC)cc1 1.1
CS(=O)(=O)N1CCN(c2cccc(Cl)n2)CC1 1.2
O=C(NC(=O)c1ccccc1)NC(=O)c1ccccc1 1
O=C(CN1CCN(C(=O)c2ccco2)CC1)Nc1ccc2c(c1)OCO2 1.4
COC(=O)c1ccc(C(NC(=O)OCc2ccccc2)/C(C)=C/[C@@H](C)C(=O)NCc2ccc(OC)c(OC)c2)cc1 (some centres not stated) 1.4
COc1ccc(C2C(C(C)=O)=C(O)C(=O)N2c2nccs2)cc1 (configuration not stated) 1
O=C(Nc1nncs1)c1cccc(S(=O)(=O)N2CCCCC2)c1 1
O=C(N/N=C\c1cccc(Br)c1)c1ccccc1-n1cccc1 1.4
O=S(=O)(c1ccc(Br)cc1)n1ccc2ccccc21 1.1
CSc1nc2nc3c(c(=O)n2[nH]1)CCC3 1.2
CS(=O)(=O)N(CC(=O)N1CCN(Cc2ccccc2)CC1)c1ccc2c(c1)OCCO2 0.9
COc1ccc(C(CC(=O)O)NC(=O)Cc2ccccc2)cc1 (configuration not stated) 1.2
COc1ccccc1NC(=O)/C=C/C(N)=O 1.3
COc1cc(OC)cc(-c2cc3nc(C4CCN(C(=O)OC(C)(C)C)CC4)cc(=O)n3[nH]2)c1 1.1
O=c1[nH]c(SCc2ccccc2)nnc1-c1ccccc1 1.1
CNC(=S)N1N=C(c2ccccc2)CC1c1ccc(Br)cc1 (configuration not stated) 1.3
c1ccc(CCn2nnnc2CN2CCN(C3CCCC3)CC2)cc1 1.1
OC(COCCC12CC3CC(CC(C3)C1)C2)CN1CCCCC1 (configuration not stated) 1.1
CCC(C)NC(=O)C1CCCN(C(=O)NC2CCCCC2)C1 (configuration not stated) 1.2
O=C(COc1ccc(Cl)cc1)NCCSc1ccccc1 1.2
COC(=O)c1ccc(NC(=O)Nc2ccc(C)cc2)cc1 1.6
COc1ccc(/C(O)=C2/C(=O)C(=O)N(CC3CCCO3)C2c2ccc(OC)c(OC)c2)cc1 (configuration not stated) 1.3
CC(C)(C)N1CC(c2nc3ccccc3n2Cc2ccc(F)cc2)CC1=O (configuration not stated) 1.2
CCOc1ccc(C(=O)NC(C(=O)NCc2ccccn2)C(C)C)cc1 (configuration not stated) 1.3
CCOc1cc(NC(=O)c2cnccn2)c(OCC)cc1NC(=O)c1ccc(C)cc1 1.3
COc1ccc(N(CC(=O)NC2CCCCC2)C(=O)CNC(=O)c2ccco2)c(OC)c1 1.2
CCN1CCCC1Cn1cnc2c([nH]c3cc(OC)ccc32)c1=O (configuration not stated) 1.1
Cc1ccc(C2=CSC3=NS(=O)(=O)CCN23)cc1C 1.1
CCn1c(SCC(=O)Nc2nc(C)cs2)nnc1C(C)NC(=O)c1ccccc1 (configuration not stated) 1.3
CC/S(CC1CC1(Cl)Cl)=N\S(=O)(=O)c1ccc(C)cc1 (configuration not stated) 1
Cn1c(C(=O)OC(C(=O)NC2CCCCC2)c2ccccn2)cc2sccc21 (configuration not stated) 1.2
CCOc1ccccc1NC(=O)c1cccnc1 1.3
CCCNC(=O)CN(Cc1ccccc1F)S(=O)(=O)c1ccc(C)cc1 1.3
CCn1c(CC(=O)Nc2ccc(C)cc2)nnc1SCC(=O)Nc1nc(C)cs1 1.1
CCCCCOC(=O)c1ccc(N2C(=O)C3C4C=CC(C4)C3C2=O)cc1 (configuration not stated) 1.2
COc1ccc(C2C(C(C)=O)=C(O)C(=O)N2Cc2cccnc2)cc1 (configuration not stated) 1.2
O=C1CCCc2nn(-c3ccccc3)nc21 1.5
COc1ccc(C)cc1S(=O)(=O)Nc1cccc(Cl)c1Cl 1.1
Cc1ccc(C(=O)N2CCCC2)c(F)c1F 1.2
O=C(NCCc1ccccc1)c1ccc(OCCOc2ccccc2)cc1 1
COc1ccc(NC(=O)CCN2CCCC2)c(OC)c1 1.2
CCCNC(=O)NCc1ccc(N2CCCC2=O)cc1 1.1
O=C1/C(=C/c2cccs2)CCc2ccccc21 1.8
CCCCN(CC)CCNC(=O)c1[nH]c(C)c(C(C)=O)c1C 0.9
Cc1ccc(SCC(=O)c2cc(C)c(OC(=S)N(C)C)c(C)c2)cc1 1.9
Cc1ccc(-n2nc3cc(C)c(NC(=O)c4cccnc4)cc3n2)cc1 1.5
CCOc1ccc(NC(=O)CN(C)CC(=O)Nc2cccc(Cl)c2C)cc1OCC 0.9
O=C(O)CSCc1ccc(C(=O)O)o1 1.2
CC1CCC2(CC1)NC(=O)N(CC(=O)c1cccn1C)C2=O (configuration not stated) 1.2
COc1ccc(C(=O)Cc2cnn(-c3ccccc3)c2)c(O)c1 1.3
COc1ccc(N2CCN(C(=O)CNC(=O)c3ccc(C(C)(C)C)cc3)CC2)cc1 1.1
O=C(CN1C(=O)C2C3C=CC(C3)C2C1=O)Nc1nc(-c2ccccn2)cs1 (configuration not stated) 1.2

Activation factor, active:
Cc1ccc2c(c1)c1ncnc(N3CCc4ccccc4C3)c1n2C 2
Cc1cc2nc(SCCN3CCOCC3)[nH]c2cc1C 2
